This is a sample that favours compounds with a hit; in the whole collection about 7.8% have one here.
Vaccinia mCherry: inhibitors of vaccinia virus infection (mCherry reporter signal); Vaccinia virus mCherry reporter infection, fluorescence; Potency, µM (top dose mostly 36.5 µM), for the others: at the highest dose activity change, negative = inhibition, most hits filed as inhibitors; 310,000 tested, 0.63% active; calls by dose curve; tested in A549 cells; also: potency is read from the fitted curve at half-maximal effect; nearly all actives have a fitted effect of over 35% in size
HCMV inh: blocks human cytomegalovirus replication. activity change, negative = inhibition, % at 57.5 µM. 410,000 tested, 4.5% active. AID 1259415. HFF cells, HCMV-luciferase reporter, 72 h; stronger effect = lower value; in the data active = activity change below about -60%; inconclusive = no clear call, values can overlap the other calls; inactive = above about -39%
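Compounds were evaluated in HFFs infected with an HCMV luciferase reporter virus (MOI 1 PFU/cell). Luciferase in lysates collected 72 h post infection served as the replication measure.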
LASV entry inh: blocks Lassa virus binding to or entry into cells | Potency, µM (top dose mostly 37.9 µM), for the others: at the top dose activity change, negative = inhibition, most hits filed as inhibitors | 300,000 tested, 1.2% active | Lassa virus pseudotype entry inhibition, cell reporter; calls by dose curve; tested in HEK293 cells; also: potency is read from the fitted curve at half-maximal effect; nearly all actives have a fitted effect of over 50% in size
VACV Venus inh: inhibitors of vaccinia virus (Venus reporter); Vaccinia virus Venus reporter expression, fluorescence; Potency, µM (doses to about 36.5 µM), for inactives: top-dose activity change, negative = inhibition, actives largely listed as inhibitors; AID 720580; 330,000 tested, 0.46% active; calls by dose curve; tested in A549 cells; also: potency is read from the fitted curve at half-maximal effect; nearly all actives have a fitted effect of over 30% in size
MARV entry inh: Marburg virus entry inhibition. 300,000 tested, 1.8% active. AID 540276. Marburg virus pseudotyped entry inhibition, cell reporter. Potency, µM (top dose mostly 37.8 µM), without a hit: at the highest dose activity change, negative = inhibition, actives largely listed as inhibitors; calls by dose curve; tested in HEK293 cells; also: potency is read from the fitted curve at half-maximal effect
HCV inh: inhibitors of hepatitis C virus infection; Potency, µM (series often up to 41.8 µM), for the others: at the highest dose activity change, negative = inhibition, actives largely listed as inhibitors; AID 651820; Huh7.5.1 HCVcc-Cre infection, luciferase reporter, 44 h; 340,000 tested, 3.4% active; active = well fitted inhibition curve with a large enough effect; inconclusive = small, poorly fitted or top-dose-only effect, or another doubt; inactive = no such curve, though single readings can be large or run the other way; also: potency is read from the fitted curve at half-maximal effect
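After 44 h co-culture of compound, cells and HCVcc-Cre (~0.5 moi), substrate is added for 15 min at room temperature and luciferase measured over 15 sec. Cells were seeded at 1,000/well and pre-cultured 4 h.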
Numbers without * were called inactive; i = inactive; ? = inconclusive; · = not tested or not shown; ! = not active in a repeat; [ ] = dose if it differs, or a comment. % is scaled to controls: 0 for no effect and ±100 for the full control effect.

SMILES	Vaccinia mCherry	HCMV inh	LASV entry inh	VACV Venus inh	MARV entry inh	HCV inh
COc1ccc(N2C(S)=C(C#N)C(=O)NC2c2ccco2)cc1 (centres undefined)	-8%	-35	11%	-14%	-4%	36%
COc1ccc(-c2ncnc(C(F)(F)F)c2-c2csc(C)n2)c(O)c1	·	?	·	·	·	-4%
COc1cc2ncc(S(=O)(=O)c3ccccc3)c(N3CCCC(C)C3)c2cc1OC (centres undefined)	?	-21	·	?	·	11µM*
CCc1ccc(Cn2c(CNS(=O)(=O)c3ccc(C)c(C)c3)nc3cccnc32)cc1	-14%	5	-9%[46.1 µM]	-11%	·	·
COc1ccc(-c2nc(-c3ccc(NC(=O)c4ccc(Br)o4)cc3)no2)cc1OC	·	-12	-28%	32µM*	?	?
O=C(NCC1Cc2cc(F)cc(-c3cnccn3)c2O1)c1cccc(-c2ccccc2F)c1 (centres undefined)	i	·	·	-13%	·	·
O=C(NCc1nc2cccnc2n1Cc1ccc(F)cc1)c1ccccc1C(F)(F)F	i	-61*	6%[46.1 µM]	-11%	·	·
Cc1cccc(NC(=O)/C(C#N)=C/c2ccc(C)o2)c1	-2%	80	9%[46.1 µM]	-6%	·	·
C=CCCCN1C(=O)NC(c2ccccc2)C(C(=O)OC)=C1C (centres undefined)	·	·	·	·	-29%[14.2 µM]	·
CCOC(=O)c1c(NC(=O)c2ccccc2Cl)sc2c1CCCC2	-8%	-25	?	-3%	·	·
COc1ccccc1NC(=O)c1sc2ncn(Cc3cccc(C)c3)c(=O)c2c1C	-3%	-102*	-29%	-6%	?	6%
Cc1cc(C(C)(C)C)cc(C)c1S(=O)(=O)N1CCN(C(=O)c2cc([N+](=O)[O-])c[nH]c2=O)CC1	-12%	-64*	?	-13%	-3%[46.1 µM]	12%
CCc1ccc(-c2nc(CSCC(=O)NCc3ccccc3OC)c(C)o2)cc1	8%	-5	-5%[46.1 µM]	-4%	14%[46.1 µM]	·
O=[N+]([O-])c1ccc(N(CC(O)CN2CCCCC2)S(=O)(=O)c2ccccc2)cc1 (centres undefined)	-11%	-64*	-3%[46.1 µM]	5%	-14%[46.1 µM]	?
C/C(=N\NC(=O)c1n[nH]c2c1CCC2)c1cccs1	-6%	-91*	-22%	-8%	-4%[46.1 µM]	5%
Cc1nn2c(=O)cc(COC(=O)c3ccccc3NC(=O)C(C)Oc3ccccc3)nc2s1 (centres undefined)	i	-30	11%[46.1 µM]	-21%	·	·
CCOCCCNC(=O)c1cc(Sc2ccc(C)cc2)nc2ccccc12	-28%	-60*	?	-19%	?	?
COc1cccc(NC(=O)CSc2nc(=O)n(Cc3ccncc3)c3c2CCCC3)c1	-12%	-85*	-3%	-3%	1%	-3%
O=C(Nc1ccc2c(c1)CCC2)c1c(F)cccc1Cl	i	-61*	1%[46.1 µM]	-2%	18%[46.1 µM]	10%
Cc1cc(Nc2ccccc2)n(-c2nc3ccccc3[nH]2)n1	·	-86*	?	?	?	5µM*
CSc1cccc(NC(=O)C2CCN(S(=O)(=O)c3ccc4[nH]c5c(c4c3)CCCCC5)CC2)c1	-19%	0	?	-19%	·	·
Cc1ccc(CNC(=O)c2ccc(CN3CC(=O)N4CCCCC4C3=O)cc2)cc1 (centres undefined)	-14%	8	-13%[46.1 µM]	-13%	·	·
COc1ccc(NCc2cc3cc4c(cc3n(CC(=O)Nc3ccc(F)cc3F)c2=O)OCO4)cc1	-12%	38	7%[46.1 µM]	-11%	·	·
NC(=S)N/N=C\c1ccccc1OCc1ccccc1	?	-26	-19%	2.5µM*	?	?
Cc1cc(S(=O)(=O)Nc2ccc(C(=O)O)cc2)c(C)c(S(=O)(=O)c2ccc(Cl)cc2)c1	-5%	-1	1%[46.1 µM]	7%	·	·
N#Cc1c(N)n(C2OC(CO)C(O)C2O)c2ncnc(N)c12 (centres undefined)	?	-99*	1.8µM*	1µM*	0.5µM*	?
COc1cccc(/C(O)=C2\C(=O)C(=O)N(c3ccccn3)[C@H]2c2ccccc2OC)c1	·	·	·	·	1%	·
COc1ccccc1NC(=O)Cn1nc(-c2ccc(C)cc2)c2c(c1=O)CCCC2	-13%	3	23%[46.1 µM]	-10%	-2%[46.1 µM]	·
CCC[N+](C)(C)c1ccc(/C=C/c2ccncc2)cc1	211%	·	·	i	·	·
